Reference: PubChem BioAssay AID430 (Sanford-Burnham Center for Chemical Genomics, 2006)
Among all 63,000 compounds or so, about 1,100 (1.7%) were called active. Rule as the data show it: active = cytotoxicity above about 50%; inactive = the rest. The full list was thinned out, with actives kept by preference. Measured potencies and affinities stand elsewhere.

Test: cytotoxicity in HPDE-C7 cells, cell-based, fluorescence, HTS (AID 430);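 also: cells exposed to compound for 48 hours before viability readout; 0% = vehicle and 100% = reference cytotoxic drug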
Conditions: HPDE-C7 pancreatic duct cells viability, at 10 µM, active compounds read high

Structure (SMILES)	cytotoxicity
Cc1cc(-c2nnc3sc(C4CCCCC4)nn23)n[nH]1	4.3% (inactive)
COC(=O)c1[nH]c2cc(OC)ccc2c1NC(=O)CCN1CCN(Cc2ccc3c(c2)OCO3)CC1	-20.7% (inactive)
COc1cccc(C2=CC(c3cccc(OC)c3OC)n3nnnc3N2)c1 (centres undefined)	71.4% (active)
COc1ccc(C(CC(=O)O)NC(=O)c2ccco2)cc1OC (centres undefined)	-6.5% (inactive)
CCNC(=O)C1CC(=O)N(Cc2ccc3c(c2)OCO3)C(=Nc2ccc(OCC)cc2)S1 (centres undefined)	-4.1% (inactive)
CCOC(=O)c1[nH]c(C)c(C(=O)Nc2cc(OC)ccc2OC)c1C	43.5% (inactive)
CCOC(=O)Cn1c(=O)n(Cc2ccco2)c(=O)c2ccc(C(=O)NCCc3ccccc3)cc21	7.2% (inactive)
COC(=O)C1=C(C)NC(C)=C(C(=O)OC)C1c1cc2cc(C)ccc2[nH]c1=O	2.9% (inactive)
O=C(NCCc1cccc(Cl)c1)c1cccnc1	-6% (inactive)
COc1ccc(C(C)=O)cc1COC(=O)c1cc(C)oc1C	2.5% (inactive)
Nn1c(Cc2ccccc2F)nnc1SCC(=O)N1CC(=O)Nc2ccccc21	-3.4% (inactive)
COc1ccc(NC(=O)c2cc(-c3cc(C)cc(C)c3O)n[nH]2)cc1Cl	59.6% (active)
CCn1c(C)c(C(C)=O)c(N2CCCCC2)nc1=S	-8.3% (inactive)
COc1ccc(-c2nc(CN3CCC(C(=O)NC(C)C)CC3)c(C)o2)cc1OC	-10.9% (inactive)
O=C(Nc1ccc(Oc2ccc(S(=O)(=O)N3CCOCC3)cn2)cc1)c1ccco1	2.4% (inactive)
COCCNC(=O)CN(CC1CCCO1)C(=O)CCC(=O)Nc1ccccn1 (centres undefined)	-5.6% (inactive)
O=C(Nc1ccc(N2CCN(C(=O)c3ccccc3)CC2)c(Cl)c1)c1ccco1	-7.6% (inactive)
O=C(Nc1ccc2oc(-c3cccnc3)nc2c1)c1cccnc1	7.7% (inactive)
COCCNc1oc(-c2ccccc2Cl)nc1C#N	-6% (inactive)
CCOc1ccccc1Oc1cn[nH]c1-c1ccc(OC)cc1O	51.7% (active)

Structure (SMILES)	cytotoxicity
CC(C)C(=O)Nc1ccc(NC(=O)c2ccco2)cn1	-9.5% (inactive)
CCCCNC(=O)Nc1cc(C(F)(F)F)c[nH]c1=O	4.6% (inactive)
O=C(O)c1cc(Cl)ccc1NC(=O)C1CCCO1 (centres undefined)	-8.9% (inactive)
COc1ccc(OC)c(NC(=O)CCN2CCN(Cc3ccccc3)CC2)c1	0.1% (inactive)
COc1ccc(-n2cnnc2SCC(=O)c2cc(C)n(Cc3cccs3)c2C)cc1	0.5% (inactive)
CCCCNc1ncnc2c1cnn2-c1ccccc1	65% (active)
O=C(O)c1ccc(CN2C(=O)CSC2=S)cc1	19.2% (inactive)
CCOC(=O)Cn1c(=O)oc2cc(S(=O)(=O)N3CCCc4ccccc43)ccc21	3.6% (inactive)
COc1ccc(CCN2C(=O)c3[nH]nc(-c4ccccc4O)c3C2c2ccccc2)cc1OC (centres undefined)	54.9% (active)
Cc1noc(C)c1S(=O)(=O)Nc1ccc(C(=O)N2CCN(c3ccc(Cl)cc3)CC2)cc1	-12.9% (inactive)
CCOC(=O)c1[nH]c(C)c(C(=O)Nc2ccc(C)c(Cl)c2)c1C	-20.5% (inactive)
O=S(=O)(Nc1ccc2c(c1)OCCO2)c1cccc2cccnc12	-0.7% (inactive)
CC(=O)NC(C)C12CC3CC(CC(C(=O)O)(C3)C1)C2 (centres undefined)	-6.6% (inactive)
O=S(=O)(c1ccccc1)C1(S(=O)(=O)c2ccccc2)CCCC1	-3.4% (inactive)
O=C(CN1C(=O)c2ccccc2S1(=O)=O)Nc1ccc(S(=O)(=O)N2CCCCC2)cc1	-22% (inactive)
CCc1nnc(NC(=O)CSc2nccn2-c2cc(C)cc(C)c2)s1	7.6% (inactive)
CN(C)S(=O)(=O)c1cccc(C(=O)OCC(=O)Nc2ccccc2OC(F)F)c1	0.1% (inactive)
Cc1cc(C)cc(OCC(=O)Nc2ccc(N3CCN(S(C)(=O)=O)CC3)cc2)c1	-17.3% (inactive)
CCN(CC)c1ccc2c(c1)OC(N)=C(C#N)C2c1cccnc1 (centres undefined)	64.4% (active)
COc1ccccc1-c1cc(C(=O)Nc2cccnc2)no1	79.8% (active)

Structure (SMILES)	cytotoxicity
N#Cc1c(NC(=O)CSc2nnc(-c3ccncc3)n2CC2CCCO2)sc2c1CCCC2 (centres undefined)	4.8% (inactive)
COc1ccc(C(C)=O)c2c(O)cccc12	9.1% (inactive)
COc1cccc(-n2ccnc2SCC(=O)Nc2cc(OC)ccc2OC)c1	-21% (inactive)
CC1Cc2cc(-c3csc(NC(=O)Cc4cccs4)n3)ccc2N1S(C)(=O)=O (centres undefined)	56.2% (active)
COc1ccccc1N1CCN(c2cc(N3CCCC3)nc(C)n2)CC1	2.7% (inactive)
COc1ccccc1C(=O)Nc1nnc(-c2ccc(Cl)cc2)o1	-10.4% (inactive)
COc1ccc(-c2noc(CSc3nc4ccccc4c(=O)n3-c3ccccc3)n2)cc1OC	-10.3% (inactive)
Nc1ccc(-c2nc3ccc(-c4nc5ccccc5o4)cc3[nH]2)cc1	76.2% (active)
O=C(O)c1ccccc1C(=O)N1CCN(c2cccc(Cl)c2)CC1	6.7% (inactive)
O=C1CC(N2CCN(c3ccc(F)cc3)CC2)C(=O)N1Cc1cccs1 (centres undefined)	-1.7% (inactive)
O=C(CN1CCOc2ccccc21)N1CCCC1	4.1% (inactive)
COc1ccc(-n2c(Cc3cccn3C)nnc2SCC(=O)NC2CCCC2)cc1	-16% (inactive)
COc1ccc(-c2cnc(SCC(=O)Nc3cc(C)on3)n2Cc2ccco2)cc1	-8.9% (inactive)
O=C(NCc1ccco1)C1CCN(S(=O)(=O)c2ccc(-n3cnnn3)cc2)CC1	-7.4% (inactive)
Cc1ccc(Nc2nc(N3CCOCC3)nc(N3CCOCC3)n2)cc1	8.7% (inactive)
O=C(Nc1ccc(CN2CCOCC2)cc1)c1cc2ccccc2o1	-0.1% (inactive)
Nc1ccc(-n2c(N)c(C(=O)NCc3ccc4c(c3)OCO4)c3nc4ccccc4nc32)cc1	26.7% (inactive)
COc1cccc(N2CCN(CC(=O)Nc3nnc(-c4ccccc4)s3)CC2)c1	21.2% (inactive)
CC1Cc2ccccc2N1C(=O)Cn1nnc(-c2ccccc2NC(=O)C2CCC2)n1 (centres undefined)	-11.1% (inactive)
